Laboratory results taken from ChEMBL document CHEMBL1157539, “Thousands of chemical starting points for antimalarial lead identification” (Nature, 2010).

What was measured:
Plasmodium falciparum = experiment: GSK_TCMDC: Inhibition of Plasmodium falciparum 3D7 in whole red blood cells, using parasite LDH activity as an index of growth. Test compounds present at 2uM; type: functional
HepG2 = experiment: GSK_TCMDC: Percent inhibition of human HepG2 cell line. Test compounds present at 10uM.; type: functional

Compound	Inhibition (Plasmodium falciparum) [%]	Inhibition (HepG2) [%]
COc1ccc(CNC(=O)Nc2cccc(-c3csc(NC(=N)N)n3)c2)cc1	80	8
Cc1nn(-c2ccccc2)nc1C(=O)N(Cc1ccc(-c2ccc(CNCCc3ccc(S(C)(=O)=O)cc3)cn2)cc1)C1CC1.O=C(O)C(F)(F)F	84	9
CN(C)Cc1cccc(-c2ccc(NC(=O)c3ccc4c(=O)n(Cc5cnn(C)c5)cnc4c3)cc2)c1	80	12
Cc1cc(OCCCN2CCCC2)ccc1NC(=O)COc1ccc(Cl)cc1C(=O)c1cc(C#N)cc(C(F)(F)F)c1	85	18
O=C(Nc1cccc(-c2nn3ccccc3c2-c2ccnc(Nc3cccc(F)c3)n2)c1)C1CCCCC1	85	44
CC(C)CN1C(=O)C(c2ccc(F)c(F)c2)=C(O)C1c1ccccc1 (stereo not given)	94	0
COc1cc2c(cc1C(F)(F)F)N(C(=O)Nc1ccc(Br)cn1)CC2	97	16
NC(=O)c1sc(-n2cnc3ccc(C(=O)NCCN4CCOCC4)cc32)cc1OCc1ccccc1C(F)(F)F.O=CO	81	0
N#Cc1cc(N(CCCOc2cccc(OC(F)(F)F)c2)Cc2ccccc2C(F)(F)F)ccc1C(F)(F)F	94	2
O=C(Nc1cccc(Cl)c1)c1cc2ccccc2cc1O	97	4
